An excerpt weighted towards active compounds, which were near 3.6% of everything screened.
AmpC inh no detg – qHTS Inhibitors of AmpC Beta-Lactamase (assay without detergent); 330,000 tested, 0.52% active; Potency, µM (highest dose often 57.1 µM), hits mostly inhibitors; AmpC nitrocefin hydrolysis, absorbance 480 nm, 0.0001% Triton; P00811; further: nearly all actives have a fitted effect of over 20% in size
Target sequence (P00811 whole entry, looked up): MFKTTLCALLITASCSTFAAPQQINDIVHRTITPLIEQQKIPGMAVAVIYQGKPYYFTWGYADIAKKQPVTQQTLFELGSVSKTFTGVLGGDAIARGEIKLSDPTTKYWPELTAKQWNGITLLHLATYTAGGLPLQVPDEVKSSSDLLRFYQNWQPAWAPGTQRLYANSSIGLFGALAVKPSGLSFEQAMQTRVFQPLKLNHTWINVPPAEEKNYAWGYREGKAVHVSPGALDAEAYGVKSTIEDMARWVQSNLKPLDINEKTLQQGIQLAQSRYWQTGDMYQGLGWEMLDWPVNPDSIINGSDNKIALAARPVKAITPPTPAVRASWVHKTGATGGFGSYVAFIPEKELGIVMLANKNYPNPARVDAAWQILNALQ
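AmpC (5.3 nM in the dispensed reagent) in 20 mM phosphate pH 7.0 with 0.01% (detergent screen) or 0.0001% Triton X-100 was preincubated with compounds for 15 min at room temperature. Nitrocefin was then added from an 800 uM solution, and hydrolysis was followed at 480 nm.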
Sm TGR inh – qHTS Assay for the Inhibitors of Schistosoma Mansoni Peroxiredoxins; Schistosoma mansoni thioredoxin glutathione reductase (TGR), Q962Y6; purified TGR, DTNB reduction, TNB absorbance 405 nm; Potency, µM (titrated, usually from 114 µM), most hits filed as inhibitors; 360,000 tested, 3% active; AID 485364, 2010; further: nearly all actives have a fitted effect of over 60% in size
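Kinetic colorimetric format: TGR-catalysed, NADPH-driven DTNB reduction monitored via TNB absorbance. Enzyme dispensed at 20 nM; compound exposure 15 min at room temperature before reaction start.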
AmpC detergent – qHTS Inhibitors of AmpC Beta-Lactamase (assay with detergent) | Potency, µM (top dose mostly 114 µM), actives largely listed as inhibitors | 370,000 tested, 0.041% active | P00811 | AmpC hydrolysis of nitrocefin, absorbance 480 nm, 0.01% Triton; further: nearly all actives have a fitted effect of over 25% in size
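AmpC (5.3 nM in the dispensed reagent) in 20 mM phosphate pH 7.0 with 0.01% (detergent screen) or 0.0001% Triton X-100 was preincubated with compounds for 15 min at room temperature. Nitrocefin was then added from an 800 uM solution, and hydrolysis was followed at 480 nm.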
FBPA Giardia inh – qHTS Assay for Inhibitors of Fructose-1,6-bisphosphate Aldolase from Giardia Lamblia | A8B2U2 | purified Giardia FBPA | Potency, µM (series often up to 59.6 µM), actives largely listed as inhibitors | 290,000 tested, 0.71% active | AID 2451, 2010; further: nearly all actives have a fitted effect of over 55% in size
Target sequence (A8B2U2 whole entry, looked up): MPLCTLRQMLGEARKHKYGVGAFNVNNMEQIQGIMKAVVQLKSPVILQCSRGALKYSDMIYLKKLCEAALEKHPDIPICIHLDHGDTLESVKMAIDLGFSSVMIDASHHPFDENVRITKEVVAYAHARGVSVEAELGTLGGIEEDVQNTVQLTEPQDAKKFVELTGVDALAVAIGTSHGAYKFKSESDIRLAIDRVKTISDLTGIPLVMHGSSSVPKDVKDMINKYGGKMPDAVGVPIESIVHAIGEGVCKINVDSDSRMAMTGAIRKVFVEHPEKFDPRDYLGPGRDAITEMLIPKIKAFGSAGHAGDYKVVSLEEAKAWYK
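Giardia FBPA (40 nM reagent) was preincubated 10 min at RT with compound (up to 57.5 uM final), then substrate plus GAPDH/TPI/NAD/arsenate coupling system with diaphorase/resazurin was added; resorufin fluorescence (525/598 nm) was read after 20 min.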
Of the large screens only hits and unclear results are named; the others gave an inactive call. The call rests on the fitted dose curve; in most records, active means well fitted curve in the direction sought with a large enough effect; inconclusive means small, poorly fitted or top-dose-only effect, or another doubt; inactive means no such curve, though single readings can be large; an effect the other way counts as inactive or inconclusive.

Cc1ccc(NC(=O)C2CCCC2)cc1S(=O)(=O)N1CCOCC1	none (no result: FBPA Giardia inh)
O=c1c2ccccc2nc(/C=C/c2ccc([N+](=O)[O-])o2)n1CCCO	Sm TGR inh 17.8µM
Cc1noc(C)c1C(=O)Nc1cccc2ncccc12	none
C=CCOC(=O)C1=C[C@@H](c2ccc3c(c2)OCO3)C[C@@H](OCc2ccc(CO)cc2)O1	Sm TGR inh 40µM
CC1CCCN(c2cc(N(C)CCO)c([N+](=O)[O-])c3nonc23)C1 (stereo not given)	none
CCOC(=O)N1CCC(NC(=O)CSCc2nc(-c3sccc3C)oc2C)CC1	Sm TGR inh 40µM
CCCCCC1OC1C/C=C\C/C=C\C/C=C\CCCC(=O)O (stereo not given)	none (no result: AmpC inh no detg, Sm TGR inh, AmpC detergent)
O=C1C(Cl)=C(NCC2CCCO2)C(=O)N1C1CCCCC1 (stereo not given)	none
Cc1ccccc1C(=O)N1CCC(N2CCN(Cc3ccc(F)cc3)C(=O)C2=O)CC1	none (no result: AmpC inh no detg, FBPA Giardia inh)
CC(=O)c1ccc(NC(=O)CC2Nc3cccc4cccc(c34)NC2=O)cc1 (stereo not given)	AmpC inh no detg 15.8µM, Sm TGR inh 17.8µM, AmpC detergent inconclusive, FBPA Giardia inh inconclusive
CCOC(=O)c1c(NC(=O)CSc2nnc(C)s2)sc2c1CCN(C)C2	Sm TGR inh 31.6µM, FBPA Giardia inh inconclusive
Cc1ccc(O)c(-c2[nH]ncc2C(=O)c2ccc(Cl)cc2)c1	none
CC(=O)c1ccccc1NC(=O)COC(=O)C1=NN(c2ccccc2)C(=O)CC1	AmpC detergent inconclusive (no result: FBPA Giardia inh)
Cc1ccc(S(=O)(=O)Cc2nc(-c3ccc(C(=O)NCc4ccccc4)cc3)oc2C)cc1	Sm TGR inh 32µM (no result: AmpC inh no detg, FBPA Giardia inh)
Cn1c(=O)c2c(SCC(N)=O)nc(CC(C)(C)C)nc2n(C)c1=O	AmpC inh no detg 6.31µM, AmpC detergent inconclusive, FBPA Giardia inh inconclusive
COc1ccc(S(=O)(=O)N2N=C(c3ccc(NS(C)(=O)=O)cc3)CC2c2ccco2)cc1 (stereo not given)	Sm TGR inh 14µM
CCOc1ccc(C2C=C(c3ccccc3)Nc3ncnn32)cc1 (stereo not given)	Sm TGR inh 79µM
CC(C)(C)n1nnnc1C(c1cccnc1)N(Cc1ccccc1)Cc1ccco1 (stereo not given)	none
COc1ccc(OC)c(C2=NOC(C(=O)NCc3ccco3)C2)c1 (stereo not given)	Sm TGR inh 35µM, AmpC detergent inconclusive
CN(C)/C=N/c1sc2c(c1C(N)=O)CCCC2	none
CN(C)S(=O)(=O)c1ccc2c(c1)N(CC(=O)Nc1ccc(OC(F)(F)F)cc1)C(=O)CS2	none (no result: AmpC inh no detg, FBPA Giardia inh)
CCOC(=O)CS(=O)(=O)c1nc(-c2ccc(F)cc2)cc(C(F)(F)F)n1	Sm TGR inh 2.8µM
CCSC1(SCC)N=C(N)C2(C#N)C(c3ccccc3)NC3=C(CCC3)C12C#N (stereo not given)	Sm TGR inh inconclusive, AmpC detergent inconclusive
O=C(O)c1cccnc1SC1CC(=O)N(c2ccccc2)C1=O (stereo not given)	Sm TGR inh 50.1µM
OCCCNC(=S)Nc1ccc(Br)cc1Cl	Sm TGR inh 3.2µM
CCN1CCN(CCCNC(=O)CS(=O)(=O)Cc2nc(-c3cccc(OC)c3)oc2C)CC1	none
CCC(=O)NC(C)c1nc2ccccc2n1C (stereo not given)	none
CCCCOc1nc(N2CCOCC2)nc(C)c1[N+](=O)[O-]	none
O=C(N/N=C/C(Br)=C\c1ccccc1)c1cccs1	none
O=C1c2cccc3cccc(c23)C(=O)N1Cc1cccnc1	none
Cc1nn(Cc2ccccc2Cl)c(Cl)c1C(=O)O	none
CCC1Cc2cc(O)ccc2C2=C1c1ccc(O)cc1CC2CC (stereo not given)	none (no result: AmpC inh no detg, Sm TGR inh, AmpC detergent)
Cc1ccc(NC2=C([N+](=O)[O-])CS(=O)(=O)C2)cc1	none
Cc1cc(OCCn2c(CCNC(=O)C3CCCCC3)nc3ccccc32)ccc1Cl	none (no result: AmpC inh no detg, FBPA Giardia inh)
CCC(C)/C=C/C1=CC2=C(Cl)C(=O)C3(C)OC(=O)C(C(=O)C(C)C(C)O)C3C2=CO1 (stereo not given)	Sm TGR inh 50µM
O=C(Nc1nnc(N2CCCCCC2)s1)Nc1ccccc1C(F)(F)F	none (no result: AmpC inh no detg, FBPA Giardia inh)
CN(C)c1ccc(NC2=C([N+](=O)[O-])CS(=O)(=O)C2)cc1	Sm TGR inh 2.2µM
C/C(CC(=O)Nc1cccc(Cl)c1Cl)=N\NC(=O)c1ccccc1C	none
COc1ccc(OCC(=O)Nc2ccc(-c3nc4cc(C)cc(C)c4o3)cc2)cc1	none (no result: AmpC inh no detg, FBPA Giardia inh)
CCC(=O)Nc1cc(ON=C(C)C)cc([N+](=O)[O-])c1	AmpC detergent inconclusive
COc1cccc(-c2nc(CS(=O)(=O)CC(=O)NCCc3ccccc3)c(C)o2)c1	none
COC(=O)c1cccc(-n2c(CCC(=O)O)ccc2-c2cccs2)c1	Sm TGR inh 3.5µM
CN(CCO)c1cc(N2CCCCC2)c2nonc2c1[N+](=O)[O-]	Sm TGR inh 17.8µM
Cc1ccc(NC(=O)CSc2ccccc2)cc1S(=O)(=O)N1CCOCC1	AmpC detergent inconclusive (no result: FBPA Giardia inh)
Cc1oc(-c2ccc(C(=O)NCCC(C)C)cc2)nc1CS(=O)(=O)c1ccccc1	Sm TGR inh 35µM (no result: AmpC inh no detg, FBPA Giardia inh)
N#CC(C#N)=Cc1ccc(N2CCOCC2)cc1	Sm TGR inh 3.2µM
Cc1cc(/C=C2\SC(=S)NC2=O)c(C)n1-c1ccc(O)cc1	AmpC inh no detg 11µM
Cc1ccc(S(=O)(=O)Cc2nc(-c3ccc(C(=O)NCc4ccccc4C)cc3)oc2C)cc1	Sm TGR inh inconclusive (no result: AmpC inh no detg, FBPA Giardia inh)
C=C(C)C(=O)OC1(C(F)(F)F)Oc2cc(C)ccc2NC1=O (stereo not given)	Sm TGR inh 40µM, AmpC detergent inconclusive
Cc1ccc(NC(=S)NCc2ccc(Cl)cc2)c(OC(F)F)c1	AmpC inh no detg inconclusive
COC(=O)CCS(=O)(=O)c1nc(-c2ccccc2)cc(C(F)(F)F)n1	Sm TGR inh 8.9µM, AmpC detergent inconclusive
CCCCN1C(=O)CC(Sc2ncccc2C(=O)O)C1=O (stereo not given)	none (no result: Sm TGR inh)
CCN1CCN(C(=O)c2cc(COc3ccc(C(C)=O)cc3OC)on2)CC1	none
Cc1nn2c(COc3ccc(NC(=O)c4ccccc4Cl)cc3)nnc2c2ccccc12	none
CN1CCCN(Cc2ccc(Cl)cc2Cl)CC1	FBPA Giardia inh 19.9µM
FC(F)(F)c1cc(NC(=S)Nc2ccc3ccccc3c2)cc(C(F)(F)F)c1	none (no result: AmpC inh no detg, Sm TGR inh, AmpC detergent)
CCNc1ncc2nc(-c3ccccc3)c(=O)n(C)c2n1	none (no result: AmpC inh no detg, Sm TGR inh, AmpC detergent)
N#CC(C#N)=Cc1ccc(OCC(=O)N2CCOCC2)cc1	Sm TGR inh 2.5µM
Cc1cc(C(C)(C)C)oc1C(=O)N(CC(=O)NC1CCCC1)Cc1ccccc1Cl	AmpC inh no detg 5.6µM
O=C(O)C1CSCN1S(=O)(=O)c1cccc2nsnc12 (stereo not given)	Sm TGR inh 45µM
Cc1oc(C)c2c(=O)ccc3c(c12)OC(N)=C(C#N)C3c1ccccc1 (stereo not given)	AmpC inh no detg inconclusive, Sm TGR inh 28µM
O=C(/C=C/N1CCOCC1)c1coc2ccccc12	Sm TGR inh 79.4µM
CC1CCN(CC2CCN(C(=O)Nc3ccc(Br)cc3F)CC2)CC1	none (no result: AmpC inh no detg, FBPA Giardia inh)

Screens deposited in PubChem by National Center for Advancing Translational Sciences (NCATS).
